Screens from PubChem.
KDM5B inhibitor = KDM5B demethylase inhibition; hit rate 2.6% among 220,000; Q9UGL1; KDM5B demethylase, FDH-coupled NADH fluorescence (FDH is formaldehyde dehydrogenase); Potency, µM (highest dose often 57.7 µM), actives largely listed as inhibitors; active = well fitted inhibition curve with a large enough effect; also: 0% is about no effect; nearly all actives have a fitted effect of over 70% in size
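qHTS format, multiple compound concentrations. Buffer 50 mM HEPES pH 7.5/0.01% Tween-20; 200 nM KDM5BΔAP final; 10 min compound preincubation; substrate-mix levels 12.5 µM peptide, 25 µM α-KG, 0.25 mM NAD⁺; 30 min RT; ΔRFU.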
The depositor's hits bear a star; i = inactive. This excerpt belongs to a sample that is enriched for hits. Potency is read from the fitted curve at half-maximal effect.

SMILES | KDM5B inhibitor
CN1Cc2cccn2CC1CNC(=O)c1cc(CN2CCOCC2)on1 (stereo not given) | 17.8µM*
O=C(NC1CCCCC1)c1ccc(Cl)nc1 | i
CC(=O)Nc1ccc(CN2CCC3(CC2)CC(=O)c2ccccc2O3)cc1 | 22.4µM*
COc1ccc(C(=O)N2CC3CC(C2)[C@H]2CCCC(=O)N2C3)c(OC)n1 (stereo not given in full) | i
N#CC1(C(=O)Nc2cccc(I)c2)CCCC1 | i
Cc1[nH]c(SC(C)C(=O)Nc2cccc(S(=O)(=O)N3CCCCC3)c2)nc1Cc1ccccc1 (stereo not given) | i
CCOC(=O)C(NC(=O)COc1cccc2ccccc12)C(=O)OCC | i
CC(C)NC(=O)CON=C1c2ccccc2-c2ccccc21 | i
O=C(c1ccc(F)cc1)N1CCN(c2nnc3ccccn23)CC1 | 28.2µM*
COC(=O)C1=C(C)N=C2SC=C(CC(=O)NCc3ccccc3)N2C1c1ccccc1OC (stereo not given) | i
COc1ccc(S(=O)(=O)Nc2ccc3c(c2)CCN3C(=O)c2cccnc2)c(C)c1 | i
CCCc1cc(C(=O)N2CCCC3(CCC(=O)N(CCOC)C3)C2)cs1 (stereo not given) | i
CCOc1ccccc1CNC(=O)C1CCN(c2nnc(N3CCCC3=O)s2)CC1 | i
N#CC1CCN(C(=O)c2nc(-c3ccccc3)c3ccccn23)CC1 | 35.5µM*
CCc1ccc(NC(=O)c2cc(CN3CCOCC3)on2)cc1 | i
CCOc1cc(/C=C/C(=O)c2ccc(C)cc2)cc(Br)c1O | i
O=C(CCc1ccccc1)NC1CCN(c2nnc3ccccn23)CC1 | 25.1µM*
O=C(Nc1cccc(-c2ccc(F)cc2)c1)C1CCCN1C(=O)c1ccncc1 (stereo not given) | i
Cc1cccc(CN2CCc3ncc(C(=O)NCCN4CCNC4=O)n3CC2)c1 | i
O=C(c1nc(-c2ccc(Cl)nc2)c2ccccn12)N1CCOCC1 | 14.1µM*
CCC[N+](CCC)(CC[O-])Cc1ccccc1 | i
O=C(c1ccccn1)N1CCN(c2cc(-c3cccs3)[nH]n2)CC1 | i
CC(C)[n+]1c(NCc2cc(Br)cc(Br)c2[O-])[nH]c2ccccc21 | i
Cc1ccc(C(=O)N2CCC[C@H]2c2nc(-c3ccccc3)no2)cc1 | i
COc1ccc2nc3n(c2c1)[C@@H](CNCc1ccc(S(C)(=O)=O)cc1)COC3 | i
SMILES | KDM5B inhibitor
Cc1noc2c(NCCc3ccccn3)cc(-c3cccnc3)nc12 | i
N#Cc1cccc(C(=O)c2ccc3c(c2)OCCO3)c1 | i
COc1ccc(-c2nc(C(C)C)nc3c2CCN(C(=O)Cc2cccc(Cl)c2)CC3)cc1 | i
O=C(N[C@H]1CCN2C(=O)c3cc(-c4ccc(Cl)cc4)ccc3NC(=O)[C@H]12)c1cnccn1 | i
CCn1c(CO)nnc1C1CC(NC(=O)c2oc3cc(OC)ccc3c2C)C1 (stereo not given) | 28.2µM*
C=CCN(Cc1cccc(OCC(N)=O)c1)Cc1ccccc1C | i
Cc1ccc2oc(C(=O)NCCc3ccc(S(N)(=O)=O)cc3)cc(=O)c2c1 | i
COc1ccc(CNC(=O)c2ncoc2-c2cccc(Cl)c2)cc1OC | i
FC(F)(F)c1cc(-c2ccccc2)nc(SCc2ccncc2)n1 | i
CC(C)Cc1noc(CN(C)C(=O)CC2C(=O)NCCN2CC(C)C)n1 (stereo not given) | i
COc1cccc(NC(=O)C2(C)CCc3cnc(NCc4ccccc4)nc32)c1 (stereo not given) | i
O=C1c2cc(N3CCOCC3)nc(-c3ccccc3F)c2CN1CC(F)(F)F | 31.6µM*
CC(C)(CC(=O)O)CC(=O)N[C@H]1CO[C@H]2[C@@H]1OC[C@@H]2n1nnnc1Oc1ccc(-n2cncn2)cc1 | i
CC(=O)c1ccc(C(=O)N2CC=C(c3ccccc3)CC2)s1 | i
COc1cccc(-c2nc(C(=O)N3CCC(C)CC3)nn2-c2ccccc2)c1 | i
Cc1ccc2c(c1)Oc1ccc(S(=O)(=O)N(C)Cc3ccccc3)cc1C(=O)N2 | i
CCCNC(=O)N1CCCC(Cc2ncc(C)n2Cc2ccccc2)C1 (stereo not given) | i
CN1Cc2cccn2CC1CNC(=O)c1cccs1 (stereo not given) | 20µM*
Cc1cc(C(=O)CCC(=O)NC2CCCCC2)c(C)s1 | i
N#C/C(=C/c1ccccc1OCc1ccccc1)c1ccccc1F | i
COc1cc2c(cc1OC)C(C[C@H]1CN(C(=O)Nc3cccc(Cl)c3)CC[C@H]1CC(=O)O)=NCC2 | 31.6µM*
COc1ccc(CN2CCNC(=O)C2CC(=O)NCc2ccco2)c(F)c1 (stereo not given) | 10µM*
Cc1ncsc1CN1CCCCC1c1nc(CCOCC2CC2)no1 (stereo not given) | 17.8µM*
CCn1c(CO)nnc1C1CC(NC(=O)CN2CCOCC2)C1 (stereo not given) | i
CCN(CC)C(=O)c1cccc(NC(=O)c2cnc3ccccc3n2)c1 | i
SMILES | KDM5B inhibitor
COc1ccccc1CNC(=O)c1cccc(C)c1 | i
CC(C)c1nc2ccccc2n1CCNC(=O)CC[C@H]1NC(=O)c2ccccc2NC1=O | i
C(=C\c1ccccc1)/CNCC1CCNCC1 | i
NC(Cc1ccccc1)C(=O)N1CCN(c2ccccn2)CC1 (stereo not given) | 22.4µM*
O=[S+]([O-])(c1ccc(Br)cc1)c1nnn2c1nc(NCc1ccncc1)c1ccccc12 | i
COc1ccccc1-n1[nH]c(CSc2nnnn2-c2ccccc2)cc1=O | i
CN(c1ncnc2scc(-c3ccc(Cl)cc3)c12)C1CC1 | i
O=C(COc1cc(Cl)ccc1Cl)N1CC=C(c2ccccc2)CC1 | i
Cc1cccc(CN2CCCC3(Cc4ccccc4CNC3=O)C2)n1 (stereo not given) | i
CC(C)c1ccc(NC(=O)CCn2cnc3c2c(=O)n(C)c(=O)n3C)cc1 | i
CNC(=O)c1ccc(I)cc1 | i
CNC(=O)NC[C@H]1CCN(Cc2ccccc2C#N)C[C@H]1N(C)C | i
CN(CC1CCCN(CCc2cccc(C(F)(F)F)c2)C1)C(=O)c1ccc2[nH]ccc2c1 (stereo not given) | i
COC(=O)c1ccc(COc2ccc3c(=O)c(-c4ccc(OC)cc4)c(C)oc3c2)cc1 | i
COc1ccc(CCC(=O)N2CCC(c3n[nH]c(=O)n3Cc3ccc(F)cc3)CC2)cc1 | i
Cc1nn2c(c1-c1ccccc1C(C)C)N(C(=O)C1CCOCC1)CCC2 | i
O=C(NC1CCC(c2ccccc2)CC1)c1ccncc1 (stereo not given) | i
O=C(Nc1cccc(Cl)c1)c1cc2c(=O)n3ccccc3nc2n1Cc1ccccc1 | i
COc1ccc(OCC2(C)COc3ccc(C(=O)Nc4ccc(OC)nc4)cc3N2)cc1 (stereo not given) | 39.8µM*
O=C(NC1CCCCC1)C1c2ccccc2C(=O)N(Cc2ccccc2)C12CCCC2 (stereo not given) | i
CCc1cccc(NC(=O)CCS(=O)(=O)c2ccc3c(c2)oc(=O)n3C)c1 | i
COc1cccc(CN2C[C@@H](CO)[C@H](NC(=O)c3ccccc3)C2)c1 | i
COc1cccc(-n2ccn(Cc3cccc(Cl)c3)c(=O)c2=O)c1 | i
Cc1nn(C(=O)CCCC(=O)N2CCC(Cc3nncn3CC3CC3)CC2)c2ccccc12 | i
C=CCCC(CN1CCSCC1)Oc1cc(CC)nc(C)n1 (stereo not given) | i
O=C(c1ccc2nc(-c3ccc(F)cc3)cn2c1)N1C[C@@H]2CCCN[C@@H]2C1 | 28.2µM*
O=C1[C@@H]2C[C@@H](CN2Cc2ccc(F)c(F)c2)Oc2ccccc2N1Cc1ccccn1 | i
CC(=O)Nc1ccc(C(=O)N2CCN(C3CCNCC3)C(=O)C2)cc1 | i
Fc1cc(F)cc(Cc2nc3nccc(-c4ccco4)n3n2)c1 | 25.1µM*
CCCCNC(=O)CNC(=O)c1nn(-c2ccc(OC)cc2)c(=O)c2ccccc12 | i
